# Reference: PubChem BioAssay (Tox21)
# Several values for one entry are separate records, joined by “and”; a condition that tells them apart may be missing. Equal values may be shown once. Inconclusive results are not listed. Where a call stands in place of a potency, no number is given. More than one record can exist for a structure, and the calls need not agree. Activity calls are given as the source filed them. Unless noted, calls come from the whole dose curve; as a rule, active = well fitted curve in the direction sought with a large enough effect in the repeat runs; inconclusive = weak or mixed curves; inactive = no such curve, though single readings can be large; an effect the other way counts as inactive or inconclusive.
# Legend:
# [1] = qHTS assay to identify small molecule agonists of the RXR signaling pathway - cell viability counter screen (AID 1159529); note: nearly all actives have a fitted effect of over 50% in size; note: potency is the fitted concentration of half-maximal effect
# Summary of the method: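 CellTiter-Glo luminescence gave viability in the wells also read for beta-lactamase. Cells (RXR-alpha-UAS-bla HEK 293T, 2% charcoal-stripped FBS medium) had 5 hr plating, then 16 hr compound exposure at 37 C; tetraoctyl ammonium bromide served as positive control.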
# [2] = qHTS assay to identify small molecule antagonists of the retinoid acid receptor (RAR) signaling pathway - cell viability counter screen (AID 1159551); note: nearly all actives have a fitted effect of over 35% in size; note: potency is the fitted concentration of half-maximal effect
# Summary of the method: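 Cytotoxicity counter screen: ATP content quantified by CellTiter-Glo luminescence in C3RL4 cells treated 6 hr at 37 C with compound and retinol (1 uM final). Cells plated at 1,000/well and cultured overnight before dosing.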
# [3] = qHTS assay to identify small molecule antagonists of the retinoic acid receptor (RAR) signaling pathway (AID 1159552; note: nearly all actives have a fitted effect of over 50% in size; note: potency is the fitted concentration of half-maximal effect)
# Summary of the method: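 Luminescent RARE reporter read-out in C3RL4 cells: 6 hr co-treatment at 37 C of test compounds with retinol at 1 uM final. Cells plated overnight beforehand; luciferase reagent incubated 30 min at room temperature before reading.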
# [4] = qHTS assay to identify small molecule agonists of the retinoic acid receptor (RAR) signaling pathway (AID 1159553)
# Summary of the method: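 Luminescence was measured 30 min after luciferase reagent addition at room temperature. Before that, C3RL4 reporter cells (1,000 per well, plated overnight) were treated with compound for 6 hr at 37 C and 5% CO2.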
# [5] = qHTS assay to identify small molecule antagonists of the estrogen related receptor (ERR) signaling pathway - cell viability counter screen (AID 1224818);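 note: series mostly up to about 46 µM; viability measured after 17.5 h of compound exposure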
# Summary of the method: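 Cytotoxicity counter screen: fluorescence from CellTiter-Fluor, added after 17.5 h compound exposure at 37 C and read 30 min later. ERR cell line seeded at 2,000 cells/well, preincubated 6 h before dosing.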
# [6] = qHTS assay to identify small molecule antagonists of the estrogen related receptor signaling pathway with the pleiotropic PPARgamma coactivator (PGC) cell viability counter screen (AID 1224822; note: series mostly up to about 46 µM)
# Summary of the method: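 Viability counter-screen read by fluorescence intensity after 30 min with CellTiter-Fluor at 37 C; PGC/ERR reporter cells were exposed to compounds for 17.5 h at 37 C following a 6 h preincubation.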
# [7] = qHTS assay to identify small molecule antagonists of the estrogen related receptor (ERR) signaling pathway (AID 1224819;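 note: luminescence from an ERR-driven luciferase reporter measured with One-Glo reagent; series mostly up to about 46 µM; nearly all actives have a fitted effect of over 50% in size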)
# Summary of the method: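 LOPAC library screened for antagonism as reduced One-Glo luminescence in ERR reporter cells (2,000/well). Compounds were added after 6 h pre-incubation and left 18 h at 37C; reading followed a 30 min room-temperature reagent step.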
# [8] = qHTS assay to identify small molecule agonists of the estrogen related receptor (ERR) signaling pathway (AID 1224820)
# Summary of the method: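 Following a 6 h settling period, 2,000 ERR cells per well receive DMSO-dissolved compounds by pin tool and incubate 18 h at 37 C; agonist activity is scored from One-Glo luminescence read 30 min post-addition.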
# [9] = test system: estrogen-related receptor alpha (ERRalpha) with PGC-1alpha coactivator, human; test: qHTS assay to identify small molecule antagonists of the estrogen related receptor signaling pathway with the pleiotropic PPARgamma coactivator (PGC) (AID 1224821; calls by dose curve;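 note: series mostly up to about 46 µM; lower luminescence signal means antagonism of PGC/ERR signalling; nearly all actives have a fitted effect of over 50% in size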)
# Summary of the method: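 Screening used NTP's PGC/ERR cells, dosed via pin tool with compound in DMSO alongside positive and negative controls. After 18 h at 37 C, One-Glo reagent sat 30 min at room temperature before luminescence detection.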
# [10] = qHTS assay to identify small molecule agonists of the estrogen related receptor signaling pathway with the pleiotropic PPARgamma coactivator (PGC) (AID 1224823)
# Summary of the method: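 In this quantitative high-throughput screen, an 18 h, 37 C treatment of PGC/ERR cells with compounds in DMSO preceded a One-Glo luminescence read taken after 30 min at room temperature.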
smiles,measurement,setting,value
CC(=O)OCCOCCOCCOC(C)=O,Potency,[1],inactive
same,Potency,[2],inactive
same,Potency,[3],inactive
same,Potency,[4],inactive
Cc1cc(OCCOCC[N+](C)(C)Cc2ccccc2)ccc1C(C)(C)CC(C)(C)C,Potency,[1],10.9 µM (active) and 4.77 µM (active)
same,Potency,[2],60.8 µM (active) and 29.8 µM (active)
same,Potency,[3],48.3 µM (active) and 29.8 µM (active)
CCCCCCCCCCCCCC[P+](CCCC)(CCCC)CCCC,Potency,[1],6.13 µM (active) and 11 µM (active)
same,Potency,[2],43 µM (active) and 43.3 µM (active)
same,Potency,[3],9.63 µM (active) and 9.69 µM (active)
O=C1OC2(c3ccc(O)cc3Oc3cc(O)ccc32)c2ccccc21,Potency,[1],inactive
same,Potency,[2],inactive
CCCCOCCOC(=O)c1ccccc1C(=O)OCCOCCCC,Potency,[1],38.1 µM (active) and inactive
same,Potency,[2],inactive
same,Potency,[3],inactive
BrC1CCC(Br)C(Br)CCC(Br)C(Br)CCC1Br (configuration not stated),Potency,[1],15.4 µM (active) and 18.5 µM (active)
same,Potency,[2],inactive
Cc1cc(C(C)(C)C)c(O)c(C(C)(C)C)c1,Potency,[1],inactive
same,Potency,[2],inactive
CCN(CC)CCOc1ccc(/C(=C(\Cl)c2ccccc2)c2ccccc2)cc1,Potency,[1],15.8 µM (active) and 10.7 µM (active)
same,Potency,[2],49.6 µM (active)
same,Potency,[3],24.8 µM (active)
C=C(C)C(=O)O,Potency,[1],inactive
same,Potency,[2],inactive
CCCN[C@H]1CCc2nc(N)sc2C1,Potency,[1],inactive
same,Potency,[2],inactive
CC(=O)O[C@]1(C(C)=O)CC[C@H]2[C@@H]3C[C@H](C)C4=CC(=O)CC[C@]4(C)[C@H]3CC[C@@]21C,Potency,[1],inactive
same,Potency,[2],inactive
Cc1ccnc2c1NC(=O)c1cccnc1N2C1CC1,Potency,[1],inactive
same,Potency,[2],inactive
same,Potency,[3],inactive
same,Potency,[4],inactive
CC(=O)C1=C(C)[C@@H]2C[C@@]3(C1)[C@H](C)CC[C@H]3C2(C)C,Potency,[1],inactive
same,Potency,[2],inactive
CCOc1ccccc1C(N)=O,Potency,[1],inactive
same,Potency,[2],inactive
CC(C)(C)NC(=O)[C@@H]1CN(Cc2cccnc2)CCN1C[C@@H](O)C[C@@H](Cc1ccccc1)C(=O)N[C@H]1c2ccccc2C[C@H]1O,Potency,[1],inactive
same,Potency,[2],inactive
CC(C)(C)c1cc(C(C)(C)C)c(O)c(C(C)(C)C)c1,Potency,[1],inactive
same,Potency,[2],inactive
CN1C(=O)c2ccc([N+](=O)[O-])cc2C1=O,Potency,[1],inactive
same,Potency,[2],inactive
same,Potency,[3],inactive
same,Potency,[4],inactive
CCCCCC(=O)O[C@]1(C(C)=O)CC[C@H]2[C@@H]3CCC4=CC(=O)CC[C@]4(C)[C@H]3CC[C@@]21C,Potency,[1],19.4 µM (active) and 23.9 µM (active)
same,Potency,[2],inactive
COc1ccc(CCN2CCC(Nc3nc4ccccc4n3Cc3ccc(F)cc3)CC2)cc1,Potency,[1],8.9 µM (active) and 21.3 µM (active)
same,Potency,[2],44.2 µM (active)
same,Potency,[3],2.11 µM (active)
CN(C)c1ccc(C(=C2C=CC(=[N+](C)C)C=C2)c2ccccc2)cc1,Potency,[1],3.47 µM (active) and 2.39 µM (active) and 4.25 µM (active)
same,Potency,[2],10.6 µM (active) [middle of 4 runs]
O=C(O[C@@H]1Cc2c(O)cc(O)cc2O[C@@H]1c1cc(O)c(O)c(O)c1)c1cc(O)c(O)c(O)c1,Potency,[1],inactive
same,Potency,[2],inactive
same,Potency,[3],inactive
same,Potency,[4],inactive
CC[C@@H](N)CO,Potency,[1],inactive
same,Potency,[2],inactive
same,Potency,[3],inactive
same,Potency,[4],inactive
CC(COc1ccccc1)N(CCCl)Cc1ccccc1 (configuration not stated),Potency,[1],inactive
same,Potency,[2],inactive
Oc1c(Cl)cc(Cl)cc1Sc1cc(Cl)cc(Cl)c1O,Potency,[1],49.1 µM (active)
same,Potency,[2],inactive
same,Potency,[3],30.7 µM (active) and 27.8 µM (active) and 27.3 µM (active)
same,Potency,[4],inactive
COC(=O)/C=C/c1ccccc1,Potency,[1],inactive
same,Potency,[2],inactive
same,Potency,[3],inactive
same,Potency,[4],inactive
CC1COc2c(N3CCN(C)CC3)c(F)cc3c(=O)c(C(=O)O)cn1c23 (configuration not stated),Potency,[1],inactive
same,Potency,[2],inactive
same,Potency,[3],inactive
same,Potency,[4],inactive
same,Potency,[5],inactive
same,Potency,[6],inactive
C=C(C)C1CC=C(C)C(OC(C)=O)C1 (configuration not stated),Potency,[1],inactive
same,Potency,[2],inactive
same,Potency,[3],inactive
same,Potency,[4],inactive
Cc1scc2c1N(C(=O)CN1CCN(C)CC1)c1ccccc1NC2=O,Potency,[1],inactive
same,Potency,[2],inactive
same,Potency,[3],inactive
same,Potency,[4],inactive
same,Potency,[5],inactive
same,Potency,[6],inactive
CC(C)C(=O)c1c(C(C)C)nn2ccccc12,Potency,[1],inactive
same,Potency,[2],inactive
same,Potency,[3],inactive
same,Potency,[4],inactive
same,Potency,[5],inactive
same,Potency,[7],inactive
same,outcome,[8],inactive
same,Potency,[9],inactive
same,Potency,[6],inactive
same,outcome,[10],inactive
CCN1CCCC1CNC(=O)c1cc(S(=O)(=O)CC)c(N)cc1OC (configuration not stated),Potency,[1],inactive
same,Potency,[2],inactive
same,Potency,[3],inactive
same,Potency,[4],inactive
same,Potency,[5],inactive
same,Potency,[7],inactive
same,outcome,[8],inactive
same,Potency,[9],inactive
same,Potency,[6],inactive
same,outcome,[10],inactive
CCn1cc(C(=O)O)c(=O)c2cc(F)c(N3CCNC(C)C3)c(F)c21 (configuration not stated),Potency,[1],inactive
same,Potency,[2],inactive
same,Potency,[3],inactive
same,Potency,[4],inactive
same,Potency,[5],inactive
same,Potency,[7],inactive
same,outcome,[8],inactive
same,Potency,[9],inactive
same,Potency,[6],inactive
same,outcome,[10],inactive
Cc1occc(=O)c1OC(=O)C(C)C,Potency,[1],inactive
same,Potency,[2],inactive
same,Potency,[3],inactive
same,Potency,[4],inactive
c1cnc2cc3c(cc2n1)C1CNCC3C1,Potency,[1],inactive
same,Potency,[2],inactive
same,Potency,[3],inactive
same,Potency,[4],inactive
same,Potency,[5],inactive
same,Potency,[7],inactive
same,outcome,[8],inactive
same,Potency,[9],inactive
same,Potency,[6],inactive
same,outcome,[10],inactive
O=C1CC2(CCCC2)CC(=O)N1CCCCN1CCN(c2ncccn2)CC1,Potency,[1],inactive
same,Potency,[2],inactive
same,Potency,[3],inactive
same,Potency,[4],inactive
same,Potency,[5],inactive
same,Potency,[7],inactive
same,outcome,[8],inactive
same,Potency,[9],inactive
same,Potency,[6],inactive
same,outcome,[10],inactive
N[C@@H]1CONC1=O,Potency,[1],inactive
same,Potency,[2],inactive
same,Potency,[3],inactive
same,Potency,[4],inactive
same,Potency,[5],inactive
same,Potency,[7],inactive
same,outcome,[8],inactive
same,Potency,[9],inactive
same,Potency,[6],inactive
same,outcome,[10],inactive
CC(C)(c1ccccc1)c1ccc(Nc2ccc(C(C)(C)c3ccccc3)cc2)cc1,Potency,[1],inactive
same,Potency,[2],inactive
same,Potency,[3],inactive
same,Potency,[4],inactive
C[N+]1([O-])CCOCC1,Potency,[1],inactive
same,Potency,[2],inactive
same,Potency,[3],inactive
same,Potency,[4],inactive
